Screening data deposited in PubChem by National Center for Advancing Translational Sciences (NCATS).
D3 ag: qHTS of D3 Dopamine Receptor Agonist: qHTS; 410,000 compounds, 0.58% hits; D(3) dopamine receptor (Homo sapiens), P35462; max activation, %; D3R DiscoveRx beta-arrestin cells, luminescence, 90 min; in the data active = max activation above about 30%; also: 0% is about no effect
Target sequence (P35462 whole entry, looked up): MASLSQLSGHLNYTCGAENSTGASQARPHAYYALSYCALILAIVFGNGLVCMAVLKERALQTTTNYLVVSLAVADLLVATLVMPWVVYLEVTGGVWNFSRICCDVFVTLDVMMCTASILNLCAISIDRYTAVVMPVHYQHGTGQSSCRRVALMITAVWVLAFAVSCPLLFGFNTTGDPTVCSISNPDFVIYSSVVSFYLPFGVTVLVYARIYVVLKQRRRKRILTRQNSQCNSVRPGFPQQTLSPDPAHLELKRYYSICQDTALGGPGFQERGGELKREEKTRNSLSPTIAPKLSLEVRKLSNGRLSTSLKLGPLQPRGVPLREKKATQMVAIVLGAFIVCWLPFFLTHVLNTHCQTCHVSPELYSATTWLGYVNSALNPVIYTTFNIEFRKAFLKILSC
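Agonist mode: compounds and dopamine controls were applied to plated cells for 90 min at 37 degrees C after an overnight attachment at 1500 cells/well. Luminescent read-out followed 30 - 60 minutes at room temperature with DiscoveRx detection reagent.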
DT40 TDP1 no CPT: qHTS for Inhibitors of human tyrosyl-DNA phosphodiesterase 1 (TDP1): qHTS in cells in absence of CPT; DT40 Tdp1-/- hTDP1 cells, no CPT, ATP luminescence, 48 h; AID 686978, 2013; 420,000 compounds, 15% hits; Potency, µM (highest dose often 46.2 µM), for inactives: at the top dose activity change, negative = growth inhibition, actives largely listed as inhibitors; also: potency is read from the fitted curve at half-maximal effect; % is scaled to controls: 0 for no effect and ±100 for the full control effect; nearly all actives have a fitted effect of over 55% in size
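Stably hTDP1-transfected Tdp1-null chicken DT40 cells were treated with library compounds minus camptothecin and grown for at least 48 hr at 37 °C, after which cellular ATP was quantified by luminescence.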
DT40 TDP1 CPT: qHTS for Inhibitors of human tyrosyl-DNA phosphodiesterase 1 (TDP1): qHTS in cells in presence of CPT | chicken DT40 Tdp1-/-;hTDP1 cells + 20 nM CPT, ATP luminescence, 48 h | Potency, µM (doses to about 46.2 µM), inactives show at the highest dose activity change, negative = growth inhibition, most hits filed as inhibitors | 420,000 compounds, 12% hits; also: potency is read from the fitted curve at half-maximal effect; % is scaled to controls: 0 for no effect and ±100 for the full control effect; nearly all actives have a fitted effect of over 55% in size
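Chicken DT40 Tdp1-/- cells complemented with human TDP1, 400 cells/well, exposed to compounds plus 20 nM camptothecin for at least 48 h at 37 C; viability read as ATP content by CellTiter-Glo luminescence.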
DRD3 antagonist: qHTS of D3 Dopamine Receptor Antagonist: qHTS | D3R cells, DiscoveRx beta-arrestin luminescence, antagonist mode; active compounds read low | max response, negative = inhibition, % | AID 652054, 2013 | D(3) dopamine receptor (Homo sapiens), P35462 | 360,000 compounds, 2.5% hits; in the data active = max response below about -50%; inconclusive = no clear call, values can overlap the other calls; also: % is scaled to controls: 0 for no effect and ±100 for the full control effect
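Cells expressing the human receptor were seeded at 1500 cells/well, incubated overnight at 37 degrees C in 5% CO2, then exposed to library compounds with dopamine controls for 90 minutes at 37 degrees C before luminescent detection.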
IL1B secr inh: qHTS for Inhibitors of Inflammasome Signaling: IL-1-beta AlphaLISA Primary Screen; THP-1 LPS/ATP IL-1B secretion, AlphaLISA, 16 h; active compounds read low; activity change, % at 57.5 µM; 360,000 compounds, 4.7% hits; in the data active = activity change below about -50%; inconclusive = mostly about -30% to -49%; also: % is scaled to controls: 0 for no effect and ±100 for the full control effect
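THP-1 cells pretreated 1 hr with compounds (up to 57.5 uM final), then stimulated with LPS (250 ng/mL final) plus ATP (1.25 mM final); secreted IL-1B measured by AlphaLISA after 16 hr, decreased signal indicating inhibition.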
ClpP mod: qHTS Assay for Activators of ClpP | purified B. subtilis ClpP, FRET peptide cleavage, 20 min | Potency, µM (doses to about 57.5 µM), for the others: at the highest dose activity change, negative = active | 340,000 compounds, 1.9% hits | AID 651965, 2013; active = well fitted falling curve with a large enough effect; inconclusive = small, poorly fitted or top-dose-only effect; inactive = no such curve, though single readings can be large or run the other way; also: potency is read from the fitted curve at half-maximal effect; the source files actives as falling curves though it sought activators and does not explain the sign; nearly all actives have a fitted effect of over 65% in size
Target sequence (P80244 whole entry, looked up): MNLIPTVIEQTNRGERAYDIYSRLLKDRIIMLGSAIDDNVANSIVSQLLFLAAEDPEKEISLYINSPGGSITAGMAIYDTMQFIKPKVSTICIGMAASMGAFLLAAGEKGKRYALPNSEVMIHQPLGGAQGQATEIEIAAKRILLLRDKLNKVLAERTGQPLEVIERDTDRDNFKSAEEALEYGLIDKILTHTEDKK
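FRET quenching reversal measured ClpP activation: 10 microg/mL B. subtilis ClpP at pH 8 with the FRET-FV decapeptide, read at 430 nm after 320 nm excitation. The 20-min minus 0-min signal was scaled between DMSO/no-enzyme wells and ADEP (5.8 microM final).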
An asterisk follows results filed as active; i = inactive; ? = inconclusive; / = not tested or not shown; [ ] = remark or other dose. Shown are actives, neighbours in structure and some others; about 21% of the full set was active somewhere. Unless noted, calls follow the shape of the dose curve; as a rule, active = well fitted inhibition curve with a large enough effect; inconclusive = small, poorly fitted or top-dose-only effect; inactive = flat fitted curve, though single readings scatter.

SMILES	D3 ag	DT40 TDP1 no CPT	DT40 TDP1 CPT	DRD3 antagonist	IL1B secr inh	ClpP mod
C=C(C)C(=O)NNc1ccccc1	13	7.3µM*	5.2µM*	5	4	/
N#Cc1cccc(-c2cncnc2NCCc2cnc[nH]2)c1	/	-25%	-12%	/	/	/
CCn1c(SCC(=O)N2CCN(c3ccccc3)CC2)nc2c([nH]c3ccccc32)c1=O	3	8.2µM*	15µM*	24	i	-11%
Cc1nc(SCC(=O)NCC2CCCO2)c2c3c(sc2n1)CCC3 (configuration not stated)	7	-16%	-16%	24	-9	-15%
COC(=O)c1cn(C(=O)c2cccc(Br)c2)c2ccccc12	3	12%	10%	-8	-15	-9%
CN1C(C(=O)NCc2ccco2)=CC(c2ccc(F)cc2)=NS1(=O)=O	-3	6%	5%	-8	-7	-3%
CN(C)CCCN(Cc1cc2cc3c(cc2[nH]c1=O)OCO3)C(=S)Nc1ccccc1	0	-4%	0%	9	-62*	/
O=C(/C=C/c1cccnc1)c1ccc(F)c(F)c1	-9	16µM*	?	-25	-75*	/
O=C(CC1OCC2CCCN2C1=O)Nc1ccc([N+](=O)[O-])cc1 (configuration not stated)	0	?	16µM*	2	?	/
CCn1cc(/C=C/C(=O)c2ccc(O)cc2)c(C)n1	2	0%	1%	11	-81*	0%
Cc1n[nH]c(=S)n1/N=C/c1ccccc1OCc1ccc(Cl)cc1Cl	31*	?	?	21	12	?
Cc1ccc(NC(=O)C(=O)NCC(c2ccc3c(c2)OCO3)N2CCOCC2)cc1C (configuration not stated)	10	15%	14%	/	/	2%
COC(=O)C1CCN(CC(=O)Nc2cc(C)c3c(=O)oc4ccccc4c3n2)CC1	1	?	-5%	/	/	-14%
CN(Cc1ccccc1F)c1nc(-c2cccs2)nc2ccccc12	5	?	?	8	-12	/
Cc1cccc(C)c1NC(=O)CSc1n[nH]c(=O)n1C1CC1	0	-7%	-2%	0	15	1%
COc1ccc(Nc2oc(COc3ccccc3F)nc2C#N)cc1	2	13µM*	?	-4	-2	1%
CCOC(=O)c1ccc2nc(Nc3nc4ccc(F)cc4s3)sc2c1	5	?	-22%	8	21	16µM*
Cc1c(NC(=O)CSc2nc3ccc(Cl)cc3[nH]2)c(=O)n(-c2ccccc2)n1C	6	-27%	?	18	-15	0%
CCOC(=O)c1c(OCC)[nH]c2c1cc(O)c1ccccc12	-15	18µM*	16µM*	-9	-18	22µM*
CCOC(=O)c1ccc(NC(=O)CSc2nnc(CCc3ccc(C)o3)n2-c2ccccc2)cc1	-13	?	?	-6	?	1%
O=C1NC(c2ccc(Cl)cc2)Nc2ccccc21 (configuration not stated)	-7	-20%	6%	-3	25	/
Cc1ncc(C[n+]2ccc(C)c(C)c2)c(N)n1	2	-1%	-22%	34	23	-1%
COCCn1c(=O)c(-c2ccc(Cl)cc2)nc2cnc(N(C)C)nc21	/	-7%	-19%	/	/	/
CCOc1ccc(NC(=O)CN(C)C(=O)c2ccccc2Cc2ccccc2)cc1OCC	3	9.2µM*	15µM*	27	1	1%
COc1ccc(Cl)cc1NC(=O)c1cc2nc(-c3ccc(C)cc3)cc(C(F)(F)F)n2n1	2	?	-1%	/	/	1%
SMILES	D3 ag	DT40 TDP1 no CPT	DT40 TDP1 CPT	DRD3 antagonist	IL1B secr inh	ClpP mod
CC(=O)c1c(N2CCN(c3ccc(F)cc3)CC2)nc(=S)n(Cc2ccccc2)c1C	-6	?	?	-5	?	25µM*
O=C(NCc1ccco1)C1CCN(C(=O)N2CCOc3ccc(Cl)cc32)CC1	-2	?	-27%	/	/	1%
CCOc1ccc(NC(=O)C2CCCN(c3nn4cc(-c5ccc(OC)cc5)nc4s3)C2)cc1 (configuration not stated)	-3	10µM*	?	/	/	1%
CCCCCCC(=O)N(O)C1CC(=O)N(c2ccc(Br)cc2)C1=O (configuration not stated)	4	18µM*	21µM*	-22	-82*	1%
Cc1ccc(-c2nc3ccccc3[nH]2)cc1NC(=O)COc1cccc(C)c1C	7	/	/	/	/	4%
CC(C)(C)c1ccc(S(=O)(=O)N2CCN(c3ncccn3)CC2)cc1	2	?	-2%	12	33	/
CCc1nc2ccc(C(=O)Nc3ccc4c(c3)OCC(=O)N4)cn2c1N(C)C(=O)Cc1ccccc1	3	-25%	-15%	14	-22	-2%
COc1cccc(CNC(=O)CSc2nnc(C)c3c(C)n(-c4ccccc4)nc23)c1	-11	18µM*	?	/	/	-1%
CCOc1cccc(CC(=O)NCc2ccc3c(c2)CCN3C(C)=O)c1OCC	-14	-16%	8%	/	/	0%
O=C(Nc1cc(OC(=O)C(F)(F)F)c2nonc2c1OC(=O)C(F)(F)F)C(F)(F)F	/	11µM*	10µM*	/	/	-1%
CCN(C(=O)Cn1c(=O)oc2cc(S(=O)(=O)N3CCCC3)ccc21)c1cccc(C)c1	-9	?	?	/	/	1%
Cc1ccc(CCc2nnc(SCC(=O)Nc3ccccc3Cl)n2-c2ccccc2)o1	3	?	?	13	-64*	55%
CCCCN1CC(c2nc3ccccc3n2CCCCOc2cc(C)cc(C)c2)CC1=O (configuration not stated)	-15	7.3µM*	12µM*	/	/	-2%
Cc1cccc(N2CCN(C(=O)c3cccc(-n4c(C)nc5cccnc54)c3)CC2C)c1 (configuration not stated)	6	6.5µM*	8.2µM*	/	/	-2%
C/C(=N\NC(=O)c1cccnc1)c1ccccc1	0	3%	-4%	1	-5	0%
C=CCn1c(NCc2ccccc2O)nc2ccccc21	-2	?	?	-16	-13	14%
